The values that follow come from PubChem BioAssay.

Calls of active or inactive are those of the source.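 The calls were made as follows: active = inhibition above 20% together with a positive visual image hit; inconclusive = visual image hit but inhibition not above 20%; inactive = no visual image hit.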

One may read the inhibition as the change of the read-out against control, counted positive when it falls.

This experiment in a line: inhibitors of TNFa-induced NFkB p65 translocation, primary screen, imaging, HUVEC, MLSMR starter and 10KST1 sets (AID 438).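 Also: compound added about 3h40 before a 20 min TNFalpha stimulation.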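 As to inhibition: signal is the nuclear over cytoplasmic p65 intensity ratio per well.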 The note with it: HUVEC TNFa-induced p65 nuclear translocation; cell count: measured here: nuclei count (cytotoxicity indicator), at 2.08 µM; inhibition: at 2 µM, stronger effect = higher value, 0% TNFa-plus-vehicle, 100% no-TNFa wells.
Regarding `O=C(CCn1c(=O)c2ccccc2n(CC(=O)NCCC2=CCCCC2)c1=O)NCc1ccco1`, the cell count is 596 and the inhibition is -10.9% (inactive).

Turning to `CCOC(=O)N1CCC(n2c(SCC(=O)NCc3ccco3)nc3ccsc3c2=O)CC1`, the cell count is 729 and the inhibition was 3.4% (inactive).

With `CCOC(=O)N1CCC(NC(=O)c2ccc3c(c2)N(CC)CCS3)CC1`, the cell count was found to be 382 and the inhibition is -2.4% (inactive).

In the case of `CC(=O)NC1(C(F)(F)F)NC(=O)N(CC(C)C)C1=O` (stereo not given), the cell count stood at 359 and the inhibition was 4% (inactive).

Regarding `COc1ccc(CCn2c(-c3ccco3)nc3ccccc3c2=O)cc1OC`, the cell count was 425 and the inhibition was -0.6% (inactive).

In the case of `CCCC(=O)Nc1cc(-c2nnc(OC)c3ccccc23)ccc1N1CCOCC1`, the cell count turned out to be 385 and the inhibition was -9.8% (inactive).

On to `O=c1oc2ccccc2c(O)c1CN1CCCCC1`, for which the cell count was 361 and the inhibition was 2.9% (inactive).

As for `Nc1nc(N2CCN(C/C=C/c3ccccc3)CC2)nc2ccccc12`, the inhibition is 7.3% (inactive) and the cell count was found to be 563.

Take `Cc1ccc(-c2cn3cccnc3n2)cc1NC(=O)c1ccc(Br)o1`: the cell count was found to be 420 and the inhibition is 4.7% (inactive).

Turning to `O=c1[nH]c(Nc2ccccc2)cc2ccccc12`, the inhibition was -14.6% (inactive) and the cell count came out at 526.

In the case of `Fc1ccc(-c2nnc(CN3CCN(c4ncc(C(F)(F)F)cc4Cl)CC3)o2)cc1`, the cell count is 405 and the inhibition was -14.7% (inactive).

Turning to `COc1cc(N=c2ssnc2Cl)cc(OC)c1`, the inhibition was -7.4% (inactive) and the cell count came out at 148.

For `COc1ccc(-c2c(=O)n(OCc3ccccn3)c3ccccc3[n+]2[O-])cc1OC`, the inhibition was 3.3% (inactive) and the cell count was 398.

Turning to `Cc1sc2nc(SCC(=O)N3CCN(CCO)CC3)n(-c3ccccc3)c(=O)c2c1C`, the inhibition was 7% (inactive) and the cell count was found to be 397.

Turning to `CC(=O)Nc1cccc(NC(=O)C2CCCN2C(=O)Nc2ccc(C)cc2)c1` (stereo not given), the inhibition was -3.2% (inactive) and the cell count is 789.

On to `Cc1ccc(C)n1-n1c(C)nc2sc(-c3ccccc3)cc2c1=O`, for which the cell count worked out at 419 and the inhibition was -0.6% (inactive).

As for `O=C1c2ccccc2-c2ccc(C(=O)N3CCOCC3)cc21`, the cell count was determined as 623 and the inhibition was -4.1% (inactive).

On to `O=C1NC(c2ccccc2)(C(F)(F)F)SC2=CCCCCN12` (stereo not given), for which the inhibition was 12.1% (inactive) and the cell count was 415.

For the molecule `CC1CCCCN1CCNC(=O)C1CCN(S(=O)(=O)c2cccc3cccnc23)CC1` (stereo not given), the cell count was determined as 450 and the inhibition was -0.8% (inactive).

As for `Cc1ccc(-c2nnc3c4ccccc4c(C)nn23)cc1S(=O)(=O)N1CCN(C)CC1`, the cell count was 640 and the inhibition is 7.2% (inactive).

As to `O=S(=O)(c1ccc2c(c1)OCCO2)N1CCC(n2nnc3cc(F)ccc32)CC1`, the cell count was found to be 577 and the inhibition is -9.9% (inactive).

In the case of `O=C(c1ccco1)N1CCN(S(=O)(=O)c2ccc(C3CCCCC3)cc2)CC1`, the cell count turned out to be 400 and the inhibition was 7.2% (inactive).

As for `CC(=O)c1ccc(NC(=O)CSc2nnc(-c3ccoc3C)n2Cc2ccccc2)cc1`, the inhibition is -4.2% (inactive) and the cell count came to 366.

For `Cc1cc(NC(=O)CSc2nnc(COc3cccc(C)c3C)n2Cc2ccco2)no1`, the inhibition is -8.7% (inactive) and the cell count was determined as 363.

Consider `COc1cccc(NC(=O)C2CCN(c3ncccn3)CC2)c1`, for which the cell count amounted to 746 and the inhibition is -18.4% (inactive).

Consider `CC1(C)CN=C(N2CCN(c3ncnc4sc5c(c34)CCCC5)CC2)S1`, for which the inhibition is 4.1% (inactive) and the cell count was 395.

Consider `CCOCCn1c(CN2CCN(c3cccc(Cl)c3)CC2)nc2c1c(=O)n(C)c(=O)n2C`, for which the inhibition was -15.7% (inactive) and the cell count was found to be 743.

Turning to `Clc1ccc(OCCCn2cncn2)cc1Cl`, the inhibition is 3.4% (inactive) and the cell count amounted to 432.

Consider `CN(CC(=O)Nc1ccc(F)c(Cl)c1)S(=O)(=O)c1cccc2nsnc12`, for which the cell count was determined as 615 and the inhibition was -19.8% (inactive).

Turning to `O=C(NCc1nc2ccccc2[nH]1)c1ccco1`, the inhibition is 0.8% (inactive) and the cell count was 440.

In the case of `O=C(Cc1cccs1)Nc1ccccc1NC(=O)Cc1cccs1`, the cell count stood at 323 and the inhibition was -1.4% (inactive).

For `COc1ccc(-c2nnc(SCC(=O)N3CCCCC3)o2)cc1OC`, the cell count is 670 and the inhibition is -1.6% (inactive).

Consider `CCOC(=O)c1cc2c(=O)n3ccccc3nc2n(CCCOC)c1=NC(=O)C(C)(C)C`, for which the inhibition is 2.6% (inactive) and the cell count turned out to be 656.

`Cc1onc(-c2ccccc2Cl)c1C(=O)Nc1cnn(Cc2ccccc2)c1`: the inhibition was 1.1% (inactive) and the cell count is 545.

For the molecule `CC1Cc2ccccc2N1C(=O)c1cccnc1` (stereo not given), the inhibition was -1% (inactive) and the cell count stood at 254.

For the molecule `CS(=O)(=O)Nc1ccccc1C(=O)O`, the inhibition is -2.1% (inactive) and the cell count is 363.

For `O=C1CN(C(=O)COC(=O)C23CC4CC(CC(O)(C4)C2)C3)c2ccccc2N1`, the inhibition was 1.4% (inactive) and the cell count worked out at 649.

Regarding `O=C(Nc1ccc(F)cc1)NC1CCN(Cc2nnnn2Cc2ccco2)CC1`, the cell count amounted to 849 and the inhibition is 0% (inactive).

Regarding `CCC(=O)c1ccc(OC(=O)c2ccc(Br)o2)cc1`, the inhibition is 6.8% (inactive) and the cell count worked out at 354.

In the case of `Cc1ccc(NC(=O)CCC(=O)OCC(F)(F)C(F)F)cc1`, the cell count is 551 and the inhibition is -2.4% (inactive).
